Laboratory results published in PubChem BioAssay (EPA / NIEHS).
Several values for one entry are separate records, joined by “and”; a condition that tells them apart may be missing. Identical values can stand only once. Inconclusive results are not listed. Some compounds were tested as several samples or in several runs, with calls that do not always agree. Activity calls are given as the source filed them. Rule for the calls, unless noted: active = hit-call score of the fitted dose curve at least 0.9, where 1 is the maximum; inconclusive = response in the unintended direction; inactive = score below 0.9.

What was measured:
[1] = molecular target: Peroxisome proliferator-activated receptor gamma (Homo sapiens) (UniProt P37231); assay: NVS_NR_hPPARg: NovaScreen (NVS) Nuclear Receptor Binding Assay for human Peroxisome Proliferator-activated Receptor gamma (PPARg) (AID 2283370)
How it was run: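 Cell-free fluorescence polarization binding to human PPARg protein, read 2 h after dosing. Primary screen in duplicate at 25 uM, actives followed in concentration series; loss of signal relative to DMSO scored.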

[2] = molecular target: Estrogen receptor beta (Homo sapiens) (UniProt Q92731); assay: OT_ER_ERbERb_1440: Odyssey Thera (OT) 24-hour HEK293T Protein-Complementation Assay for Estrogen Receptor-beta/-beta Homodimer (AID 2283380);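 note: fluorescence gain from ER beta LBD homodimer complementation read by laser scanning cytometry; scored as signal increase over DMSO baseline for both agonists and antagonists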
How it was run: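 Fluorescence increase, nuclear for agonists or whole-cell for antagonists, relative to DMSO vehicle, quantified by laser scanning cytometer after fixation and Draq5 staining. Readout from 24 h treatment of HEK293T cells carrying complementation-paired ER beta LBD (aa 310-547).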

[3] = molecular target: Estrogen receptor (Homo sapiens) (UniProt P03372); assay: OT_ERa_GFPERaERE_0480: Odyssey Thera (OT) 8-hour HeLa Transcription Induction Assay for Estrogen Receptor (AID 2283381; active = hit-call score of the fitted dose curve at least 0.9, where 1 is the maximum; inactive = score below 0.9)
How it was run: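 HeLa cells dosed with compound and imaged by fluorescence microscopy at 8 h; GFP induction from an ERE reporter quantified by high-content image analysis and fitted as gain of signal against DMSO baseline.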

[4] = molecular target: Estrogen receptor (Homo sapiens) (UniProt P03372); assay: OT_ERa_GFPERaERE_0120: Odyssey Thera (OT) 2-hour HeLa Transcription Induction Assay for Estrogen Receptor (AID 2283382)
How it was run: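 HeLa cells were dosed with test chemical and read 2 hours later for GFP-ERα/ERE-linked fluorescent protein induction by fluorescence microscopy. Gain-of-signal was fitted relative to DMSO baseline, quantified by high content image analysis.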

[5] = molecular target: Retinoic acid receptor RXR-alpha (Homo sapiens) (UniProt P19793); assay: OT_NURR1_NURR1RXRa_1440: Odyssey Thera (OT) 24-hour HEK293T Protein Complementation Assay for Nurr1/retinoid X receptor (RXR) (AID 2283386)
How it was run: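 HEK293T cells were dosed with compound and read 24 h later by fluorescence intensity in a protein-fragment complementation format, where Nurr1–RXRα interaction reconstitutes a split reporter. Activity was fitted as gain of signal relative to DMSO baseline.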

[6] = molecular target: Peroxisome proliferator-activated receptor gamma (Homo sapiens) (UniProt P37231); assay: OT_PPARg_PPARgSRC1_0480: Odyssey Thera (OT) 8-hour Protein-Complementation Assay for Peroxisome Proliferator-activated Receptor Gamma / SRC-1 Co-activator (AID 2283387)
How it was run: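 HEK293T transiently transfected with PPARg and SRC-1 fused to Venus YFP fragments, compounds 8 h at 37C. Fixed, Draq5-stained cells imaged; nuclear/cytoplasmic 488 nm fluorescence ratio over at least 350 cells per image; gain fitted versus DMSO.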

[7] = molecular target: Peroxisome proliferator-activated receptor gamma (Homo sapiens) (UniProt P37231); assay: OT_PPARg_PPARgSRC1_1440: Odyssey Thera (OT) 24-hour Protein-Complementation Assay for Peroxisome Proliferator-activated Receptor Gamma/ SRC-1 Co-activator (AID 2283388)
How it was run: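 HEK293T transiently transfected with PPARg/SRC-1 split-Venus YFP fusions 48 h before dosing, then treated 24 h at 37C. Fixed cells imaged; nuclear/cytoplasmic 488 nm fluorescence ratio, gain of signal versus DMSO.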

[8] = molecular target: Agonist Androgen Response Element (ARE), AR (gene 367) (UniProt P10275); assay: OT_AR_ARELUC_AG_1440: Odyssey Thera (OT) 24-hour CHO-K1 Luciferase Assay for Agonist Androgen Response Element (ARE) (AID 2283379)
How it was run: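 Agonist mode, 24 h exposure in CHO-K1 ARE-luciferase cells; values reflect luminescence induction over vehicle.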

[9] = molecular target: Bile acid receptor (Homo sapiens) (UniProt Q96RI1); assay: OT_FXR_FXRSRC1_0480: Odyssey Thera (OT) 8-hour HEK293T Protein-Complementation Assay for Farnesoid X receptor/SRC-1 Co-activator (AID 2283383)
How it was run: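 HEK293T cells expressing FXR and SRC-1 fused to reporter fragments were dosed with compound for 8 h; fluorescence from the reconstituted reporter marked co-activator recruitment. Gain of signal was fitted against the DMSO baseline.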

[10] = molecular target: Bile acid receptor (Homo sapiens) (UniProt Q96RI1); assay: OT_FXR_FXRSRC1_1440: Odyssey Thera (OT) 24-hour HEK293T Protein-Complementation Assay for Farnesoid X receptor/SRC-1 Co-activator (AID 2283384)
How it was run: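 HEK293T cells were dosed with compound and read 24 h later by fluorescence intensity from protein-fragment complementation reporting FXR/SRC-1 co-activator interaction. Gain of signal was fitted relative to DMSO negative control as baseline.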

[11] = molecular target: human Dopamine Transporter (DAT), SLC6A3 (gene 6531) (UniProt Q01959); assay: NVS_TR_hDAT: NovaScreen (NVS) Transporter Assay for human Dopamine Transporter (DAT) (AID 2283374);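 note: activity means loss of bound radioligand signal relative to DMSO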
How it was run: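 Test chemicals were first screened in duplicate at 25 uM, with actives retested as concentration series. Displacement of a specific radioligand from cell-free human dopamine transporter was measured after 1 h by filtration and scintillation counting.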

[12] = molecular target: Retinoic acid receptor RXR-alpha (Homo sapiens) (UniProt P19793); assay: OT_NURR1_NURR1RXRa_0480: Odyssey Thera (OT) 8-hour HEK293T Protein Complementation Assay for Nurr1/retinoid X receptor (RXR) (AID 2283385)
How it was run: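 HEK293T cells expressing Nurr1 and RXRα fused to reporter fragments were dosed with compound for 8 hours. Complex formation was read as fluorescence intensity and analysed as gain of signal against DMSO as baseline.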

[13] = molecular target: mouse Estrogen Receptor alpha (Era), Esr1 (gene 13982) (UniProt P19785); assay: NVS_NR_mERa: NovaScreen (NVS) Nuclear Receptor Binding Assay for mouse Estrogen Receptor alpha (Era) (AID 2283378);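 note: hit means loss of bound radioligand signal relative to DMSO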
How it was run: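 Cell-free radioligand competitive displacement binding, read by filter-based scintillation counting 18 h after dosing. Primary screen run in duplicate at 25 uM, actives retested in concentration series; loss of signal versus DMSO.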

[14] = molecular target: rat Serotonin Transporter (SERT), Slc6a4 (gene 25553) (UniProt P31652); assay: NVS_TR_rSERT: NovaScreen (NVS) Transporter Assay for rat Serotonin Transporter (SERT) (AID 2283375)
How it was run: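 Rat forebrain membranes; radioligand displacement at SERT read by filter-based scintillation counting, 1 h after dosing. Screened in duplicate at 25 uM, actives then run in concentration series; loss of signal versus DMSO baseline.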

Measured: AC50

Agonist Androgen Response Element (ARE), AR (gene 367), sequence (P10275 whole entry, looked up): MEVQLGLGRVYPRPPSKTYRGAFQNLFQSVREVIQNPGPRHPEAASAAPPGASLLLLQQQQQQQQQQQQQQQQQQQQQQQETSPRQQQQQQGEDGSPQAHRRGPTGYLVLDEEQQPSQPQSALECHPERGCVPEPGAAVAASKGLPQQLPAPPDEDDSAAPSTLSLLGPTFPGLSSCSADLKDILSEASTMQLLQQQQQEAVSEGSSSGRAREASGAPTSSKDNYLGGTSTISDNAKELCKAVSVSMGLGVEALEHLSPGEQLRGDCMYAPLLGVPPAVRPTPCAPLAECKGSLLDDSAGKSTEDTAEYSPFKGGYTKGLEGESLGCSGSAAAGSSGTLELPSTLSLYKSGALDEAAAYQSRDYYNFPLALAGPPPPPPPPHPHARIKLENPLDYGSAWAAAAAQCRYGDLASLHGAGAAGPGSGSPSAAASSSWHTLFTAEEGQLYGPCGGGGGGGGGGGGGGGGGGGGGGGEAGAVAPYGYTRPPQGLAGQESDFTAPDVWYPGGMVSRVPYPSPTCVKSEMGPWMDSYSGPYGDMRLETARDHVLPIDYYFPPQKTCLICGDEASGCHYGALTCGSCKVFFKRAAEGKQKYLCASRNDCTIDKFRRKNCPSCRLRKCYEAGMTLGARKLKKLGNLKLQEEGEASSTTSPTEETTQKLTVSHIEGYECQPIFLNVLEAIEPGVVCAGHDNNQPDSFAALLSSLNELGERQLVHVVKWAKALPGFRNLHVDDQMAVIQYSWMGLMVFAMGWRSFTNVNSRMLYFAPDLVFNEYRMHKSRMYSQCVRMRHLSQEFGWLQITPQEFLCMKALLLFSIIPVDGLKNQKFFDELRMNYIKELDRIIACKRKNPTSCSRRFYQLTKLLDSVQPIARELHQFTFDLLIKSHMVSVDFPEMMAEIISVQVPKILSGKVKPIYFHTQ
Retinoic acid receptor RXR-alpha (Homo sapiens), sequence (P19793 whole entry, looked up, the tested form may be a part): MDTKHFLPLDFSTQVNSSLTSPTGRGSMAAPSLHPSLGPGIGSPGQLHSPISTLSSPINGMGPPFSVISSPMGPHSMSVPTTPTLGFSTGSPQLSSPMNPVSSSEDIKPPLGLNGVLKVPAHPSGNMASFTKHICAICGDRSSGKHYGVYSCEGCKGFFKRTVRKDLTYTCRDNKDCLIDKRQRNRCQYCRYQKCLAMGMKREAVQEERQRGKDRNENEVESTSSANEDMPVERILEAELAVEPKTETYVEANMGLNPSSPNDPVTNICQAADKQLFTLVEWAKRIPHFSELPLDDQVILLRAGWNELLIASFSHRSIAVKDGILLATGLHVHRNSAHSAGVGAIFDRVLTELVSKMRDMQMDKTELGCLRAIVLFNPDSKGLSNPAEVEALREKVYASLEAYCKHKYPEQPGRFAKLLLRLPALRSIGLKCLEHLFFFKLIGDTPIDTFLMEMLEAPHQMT
Estrogen receptor (Homo sapiens), sequence (P03372 whole entry, looked up): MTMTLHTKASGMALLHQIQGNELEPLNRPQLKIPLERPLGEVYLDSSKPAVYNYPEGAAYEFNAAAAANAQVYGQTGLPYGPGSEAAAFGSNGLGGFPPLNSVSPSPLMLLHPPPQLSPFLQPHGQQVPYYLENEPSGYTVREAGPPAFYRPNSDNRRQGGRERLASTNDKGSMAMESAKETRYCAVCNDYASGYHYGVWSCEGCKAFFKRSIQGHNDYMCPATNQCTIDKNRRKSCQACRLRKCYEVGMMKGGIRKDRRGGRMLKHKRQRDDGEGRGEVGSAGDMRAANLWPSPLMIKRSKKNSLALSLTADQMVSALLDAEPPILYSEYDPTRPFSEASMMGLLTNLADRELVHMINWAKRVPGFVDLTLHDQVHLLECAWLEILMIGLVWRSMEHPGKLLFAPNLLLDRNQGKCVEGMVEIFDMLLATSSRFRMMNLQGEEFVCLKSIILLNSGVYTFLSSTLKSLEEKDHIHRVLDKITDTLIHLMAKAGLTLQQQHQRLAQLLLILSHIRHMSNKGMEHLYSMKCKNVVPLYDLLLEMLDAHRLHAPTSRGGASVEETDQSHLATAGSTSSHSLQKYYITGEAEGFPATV
Peroxisome proliferator-activated receptor gamma (Homo sapiens), sequence (P37231 whole entry, looked up, the tested form may be a part): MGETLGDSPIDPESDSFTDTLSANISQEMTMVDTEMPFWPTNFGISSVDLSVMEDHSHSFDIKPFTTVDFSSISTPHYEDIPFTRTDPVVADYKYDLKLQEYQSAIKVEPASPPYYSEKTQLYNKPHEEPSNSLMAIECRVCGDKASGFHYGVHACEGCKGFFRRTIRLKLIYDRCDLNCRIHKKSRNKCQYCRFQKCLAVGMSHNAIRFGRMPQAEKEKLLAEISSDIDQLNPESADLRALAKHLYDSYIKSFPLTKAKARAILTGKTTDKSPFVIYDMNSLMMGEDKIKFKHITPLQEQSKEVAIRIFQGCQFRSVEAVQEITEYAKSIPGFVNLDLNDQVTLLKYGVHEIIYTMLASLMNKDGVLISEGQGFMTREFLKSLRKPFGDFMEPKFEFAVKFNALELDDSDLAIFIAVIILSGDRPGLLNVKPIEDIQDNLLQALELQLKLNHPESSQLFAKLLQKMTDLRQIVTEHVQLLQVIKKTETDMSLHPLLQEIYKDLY
Estrogen receptor beta (Homo sapiens), sequence (Q92731 whole entry, looked up, the tested form may be a part): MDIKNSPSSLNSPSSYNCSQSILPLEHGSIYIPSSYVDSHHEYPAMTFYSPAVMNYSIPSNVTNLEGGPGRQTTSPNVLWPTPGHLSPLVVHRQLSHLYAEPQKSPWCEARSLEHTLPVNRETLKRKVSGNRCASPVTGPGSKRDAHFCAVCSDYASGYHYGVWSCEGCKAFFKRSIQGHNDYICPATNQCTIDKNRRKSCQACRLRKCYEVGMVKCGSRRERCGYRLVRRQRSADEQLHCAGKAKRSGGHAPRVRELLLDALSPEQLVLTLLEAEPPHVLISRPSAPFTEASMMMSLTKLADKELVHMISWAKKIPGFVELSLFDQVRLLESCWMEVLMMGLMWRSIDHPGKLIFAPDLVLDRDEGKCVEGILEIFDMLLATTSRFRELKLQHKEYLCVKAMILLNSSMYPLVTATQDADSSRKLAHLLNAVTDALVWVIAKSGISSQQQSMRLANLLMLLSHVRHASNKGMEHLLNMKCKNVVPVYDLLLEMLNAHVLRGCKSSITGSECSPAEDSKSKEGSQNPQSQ
Bile acid receptor (Homo sapiens), sequence (Q96RI1 whole entry, looked up, the tested form may be a part): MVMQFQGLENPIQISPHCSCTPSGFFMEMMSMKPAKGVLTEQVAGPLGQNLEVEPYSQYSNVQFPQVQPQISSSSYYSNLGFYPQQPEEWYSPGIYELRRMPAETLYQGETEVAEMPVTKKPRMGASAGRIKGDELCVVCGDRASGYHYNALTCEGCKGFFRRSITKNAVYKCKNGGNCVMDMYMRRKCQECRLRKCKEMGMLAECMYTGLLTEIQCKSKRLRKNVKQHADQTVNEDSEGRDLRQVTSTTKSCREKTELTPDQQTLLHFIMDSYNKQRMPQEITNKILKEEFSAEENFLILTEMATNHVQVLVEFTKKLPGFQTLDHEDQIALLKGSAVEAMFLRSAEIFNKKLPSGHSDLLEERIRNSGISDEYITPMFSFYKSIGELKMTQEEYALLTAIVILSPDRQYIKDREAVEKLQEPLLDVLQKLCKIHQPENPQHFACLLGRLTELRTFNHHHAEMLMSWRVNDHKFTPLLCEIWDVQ
mouse Estrogen Receptor alpha (Era), Esr1 (gene 13982), sequence (P19785 whole entry, looked up): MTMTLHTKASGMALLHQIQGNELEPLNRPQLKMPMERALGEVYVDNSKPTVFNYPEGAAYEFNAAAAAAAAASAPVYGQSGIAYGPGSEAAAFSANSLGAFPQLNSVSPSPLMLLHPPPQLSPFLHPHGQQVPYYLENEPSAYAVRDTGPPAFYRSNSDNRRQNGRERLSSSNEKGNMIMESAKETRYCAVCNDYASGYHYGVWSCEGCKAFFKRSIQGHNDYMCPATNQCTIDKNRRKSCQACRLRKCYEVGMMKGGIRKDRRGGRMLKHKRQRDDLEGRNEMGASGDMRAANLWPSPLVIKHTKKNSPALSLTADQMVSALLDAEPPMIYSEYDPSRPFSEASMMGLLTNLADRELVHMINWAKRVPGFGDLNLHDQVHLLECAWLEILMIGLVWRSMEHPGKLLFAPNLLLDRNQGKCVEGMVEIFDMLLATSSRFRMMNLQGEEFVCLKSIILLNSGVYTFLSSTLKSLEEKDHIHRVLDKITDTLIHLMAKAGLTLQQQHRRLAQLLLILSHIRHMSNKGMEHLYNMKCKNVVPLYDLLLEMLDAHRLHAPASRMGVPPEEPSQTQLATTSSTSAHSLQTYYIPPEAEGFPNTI
human Dopamine Transporter (DAT), SLC6A3 (gene 6531), sequence (Q01959 whole entry, looked up): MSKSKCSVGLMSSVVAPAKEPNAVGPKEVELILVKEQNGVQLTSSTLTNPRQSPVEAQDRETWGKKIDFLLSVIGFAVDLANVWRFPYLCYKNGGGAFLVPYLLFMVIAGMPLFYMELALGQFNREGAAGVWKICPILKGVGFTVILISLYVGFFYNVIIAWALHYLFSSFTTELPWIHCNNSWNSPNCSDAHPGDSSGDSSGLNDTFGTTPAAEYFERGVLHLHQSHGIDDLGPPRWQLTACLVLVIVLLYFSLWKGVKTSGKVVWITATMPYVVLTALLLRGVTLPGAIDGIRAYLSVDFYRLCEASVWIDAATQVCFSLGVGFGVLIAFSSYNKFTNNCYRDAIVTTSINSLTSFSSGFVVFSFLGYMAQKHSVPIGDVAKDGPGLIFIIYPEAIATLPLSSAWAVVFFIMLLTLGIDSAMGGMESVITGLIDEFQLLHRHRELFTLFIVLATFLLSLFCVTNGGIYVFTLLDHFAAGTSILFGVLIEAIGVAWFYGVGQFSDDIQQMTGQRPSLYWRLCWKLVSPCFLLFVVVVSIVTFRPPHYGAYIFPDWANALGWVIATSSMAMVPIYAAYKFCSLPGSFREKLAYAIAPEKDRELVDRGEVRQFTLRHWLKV

CN1CCC[C@H]1c1cccnc1
inactive: [1] | [2] | [3] | [4] | [5] | [6] | [7]

CC(=O)CC(C)(C)O
inactive: [8] | [2] | [3] | [4] | [9] | [10] | [6] | [7]

CC(C)CCCCCCOC(=O)CCCCC(=O)OCCCCCCC(C)C
inactive: [11] | [3] | [4] | [9] | [12] | [6] | [7]

COCC(C)O (stereo not drawn)
active: [13] 11.5 µM
inactive: [3] | [4] | [5] | [6] | [7]

Cc1ccc(S(=O)(=O)O)c(C)c1
inactive: [3] | [4] | [6] | [7]
active: [3] 24 µM

CCCCCCCC(=O)O
inactive: [11] | [14] | [4] | [12] | [6] | [7]
active: [2] 21.3 µM | [3] 22.1 µM

CC(O)C(=O)O (stereo not drawn)
inactive: [3] | [4] | [9] | [10] | [5]

N#C[C@@H]1CC(F)(F)CN1C(=O)CNC1CC2CCC(C1)N2c1ncccn1 (stereo partly drawn)
inactive: [8] | [2] | [3] | [4] | [10] | [12] | [6] | [7]

CCCCCCCCCCCCN1CCCC1=O
active: [9] 11.6 µM | [10] 11.2 µM | [12] 12.4 µM
inactive: [13] | [2] | [3] | [4] | [6] | [7]

O=C1OC2(c3ccccc31)c1cc(Br)c(O)c(Br)c1Oc1c2cc(Br)c(O)c1Br
inactive: [13] | [2] | [3] | [4] | [9] | [10] | [12] | [5]
active: [6] 74 µM | [7] 73.1 µM

OCCC(F)(F)C(F)(F)C(F)(F)C(F)(F)C(F)(F)C(F)(F)C(F)(F)C(F)(F)F
active: [8] 21.8 µM | [4] 3.54 µM
inactive: [13] | [2] | [3] | [12] | [5]

CCCCCCCCC(=O)O
inactive: [2] | [3] | [4] | [12]

CC(O)CO (stereo not drawn)
inactive: [3] | [4] | [9] | [10] | [12] | [6] | [7]

OC1CCCCC1
inactive: [13] | [3] | [4] | [6] | [7]

CC(C)(C)CC(C)(C)c1ccc(O)c(-n2nc3ccccc3n2)c1
inactive: [2] | [3] | [4] | [6] | [7]
active: [9] 35.7 µM | [10] 34.5 µM | [12] 75.6 µM and 79 µM

CCCCC(CC)COC(=O)CCCCC(=O)OCC(CC)CCCC (stereo not drawn)
inactive: [2] | [3] | [4] | [9] | [10] | [12] | [6] | [7]

CC(C)(C)c1cccc(C(C)(C)C)c1O
inactive: [3] | [4] | [12] | [6] | [7]
active: [9] 78.7 µM | [12] 79.8 µM

O=C(OCCOCCOC(=O)c1ccccc1)c1ccccc1
inactive: [3] | [4] | [9] | [10] | [12] | [6] | [7]

OCCC(F)(F)C(F)(F)C(F)(F)C(F)(F)C(F)(F)C(F)(F)F
inactive: [2] | [3] | [9] | [10] | [12] | [6] | [7]
active: [4] 11.6 µM

CCOC(=O)CC(O)(CC(=O)OCC)C(=O)OCC
inactive: [1] | [2] | [3] | [4] | [5] | [6] | [7]

C[C@@H]1C[C@H]2[C@@H]3CCC4=CC(=O)C=C[C@]4(C)[C@@]3(F)[C@@H](O)C[C@]2(C)[C@@]1(O)C(=O)COP(=O)(O)O
inactive: [13] | [2] | [3] | [4] | [12] | [6] | [7]
